Assay results reported in PubChem BioAssay AID1259376 (The Scripps Research Institute Molecular Screening Center, 2018).
Screen size: about 4,700 compounds; about 360 (7.7%) were called active.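 The calls were made as follows: active = inhibition above a cutoff derived from the DMSO control wells (cut at about 30% in these data); inactive = the rest.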 Only a sample is shown.

Test: bead signal artefacts at single dose – biochemical, AlphaScreen, triplicate, counter-screen for MITF inhibitor project (AID 1259376)
Conditions: LysRS AlphaScreen counterscreen, signal interference, at 2.6 µM, active compounds read high

Row | SMILES | inhibition
1 | COc1cccc(CN2CCN(Cc3ccc(C(F)(F)F)cc3)CC2)c1OC | -5.41% (inactive)
2 | CCCCCOc1ccc(OC(=O)c2ccc(-c3ccc(CCC)cn3)cc2)cc1 | 9.51% (inactive)
3 | c1cc2c(cc1CN1CCN(C3CCCCC3)CC1)OCO2 | 2.75% (inactive)
4 | CN1CCC(N2CCN(c3ccccc3Cl)CC2)CC1 | 14.1% (inactive)
5 | Cc1cc(NC(=O)/C=C/C(=O)N(CC(=O)NC2CCCC2)c2ccc(F)cc2)no1 | 10.1% (inactive)
6 | Clc1ccc(CN2CCN(CC3CC=CCC3)CC2)cc1 (stereo not drawn) | 1.68% (inactive)
7 | CCN1CCN(CCCCOc2ccccc2F)CC1 | 6.82% (inactive)
8 | CCN1CCN(CC(O)COc2cccc(C(=O)OC)c2)CC1 (stereo not drawn) | -1.14% (inactive)
9 | COc1ccc(C(=O)N2CCN(Cc3ccccc3C(F)(F)F)CC2)cc1OC | 20.4% (inactive)
10 | CCC(C)NCCOCCOc1cc(C)cc(C)c1C (stereo not drawn) | -2.01% (inactive)
11 | O=C(OCCN1CCOCC1)c1c(Cl)nc2sccn12 | 10.9% (inactive)
12 | COc1ccc(CN2CCCC(C(=O)N3CCCCC3)C2)cc1 (stereo not drawn) | -1.29% (inactive)
13 | O=C(c1cccc(Cl)c1)N1CCN(Cc2cccnc2)CC1 | 7.21% (inactive)
14 | Cc1ccc(C)n1C(Cc1ccccc1)C(=O)O (stereo not drawn) | -2% (inactive)
15 | COc1ccc(CN2CCN(Cc3cc(OC)c(OC)c(OC)c3)CC2)cc1 | 14.7% (inactive)
16 | c1cc2c(cc1CN1CCN(C3CCCC3)CC1)OCO2 | 2.1% (inactive)
17 | Cc1cccc(OCCN2CCNCC2)c1C | -1.28% (inactive)
18 | O=C(Nc1ccc(-c2ccncc2)c(C(F)(F)F)c1)C1COc2ccccc2O1 (stereo not drawn) | 5.92% (inactive)
19 | Cc1ccc(OCCCCNCCN2CCOCC2)c(Br)c1 | 13.8% (inactive)
20 | CCCS(=O)(=O)N1CCN(Cc2ccc(OC)c(OCc3ccccc3)c2)CC1 | 9.8% (inactive)
21 | CCCn1c(C)cc(-c2csc(NC(=O)Cc3ccsc3)n2)c1C | 12% (inactive)
22 | CCN(C(=O)Cc1nc(N)n[nH]1)C1(C(=O)Nc2ccc(C)cc2)CCCCC1 | 101% (active)
23 | CC(C)c1ccc(C2/C(=C(/O)c3ccccc3)C(=O)C(=O)N2CCN(C)C)cc1 (stereo not drawn) | 15.2% (inactive)
24 | CC1(C)CC(=O)C2=C(C1)Nc1ccccc1N(C(=O)Cc1ccccc1)C2c1ccc(-c2ccc([N+](=O)[O-])cc2)o1 (stereo not drawn) | 15% (inactive)
25 | CN1CCN(CCC(=O)N/N=C/c2ccsc2)CC1 | -5.86% (inactive)

Row | SMILES | inhibition
26 | COc1cccc(CN2CCN(C(=O)c3ccccc3F)CC2)c1 | -7% (inactive)
27 | CC1CN(CCOc2ccccc2[N+](=O)[O-])CC(C)O1 (stereo not drawn) | 13.4% (inactive)
28 | c1cc2c(cc1CNc1nc(Nc3ccc(N4CCOCC4)cc3)c3ncn(C4CCCCC4)c3n1)OCO2 | -14.4% (inactive)
29 | NS(=O)(=O)c1cccc(NC(=O)COc2ncnc3sc(-c4ccccc4)cc23)c1 | 20.8% (inactive)
30 | CCOc1ccc(OCCCCNCCO)cc1 | 15.9% (inactive)
31 | COCc1nc2ccccc2n1CCc1noc(-c2ccco2)n1 | -8.54% (inactive)
32 | CN(CCc1ccccn1)Cc1cccnc1 | 22.1% (inactive)
33 | CCCCC(=O)NCc1ccc(F)cc1 | 10.9% (inactive)
34 | COc1ccc(Cn2nnc(C(=O)Nc3cccc(Cl)c3)c2N)cc1 | 14.3% (inactive)
35 | COc1cc(Nc2ncnc3c2nc(N2CCOCC2)n3C(C)C)cc(OC)c1OC | 13.7% (inactive)
36 | COc1cc(OC)c(OC)cc1CN1CCN(Cc2ccc(F)cc2)CC1 | -4.28% (inactive)
37 | COC(=O)CSc1nc(C2CC2)nc2ccccc12 | 9% (inactive)
38 | Cc1cccnc1NC(=O)CSc1nnc(COc2ccc(C(C)C)cc2)n1C | 9.54% (inactive)
39 | CCC(C)c1ccccc1NC(=O)CN(C)CC(=O)Nc1ccccc1SC (stereo not drawn) | 3.28% (inactive)
40 | COc1ccc2c(c1)CC(c1nc(Nc3ccc4cnccc4c3)c3ccccc3n1)CO2 (stereo not drawn) | 8.8% (inactive)
41 | CCOc1ccc(CN2CCN(C(=O)c3cccc(Cl)c3)CC2)cc1 | 0.05% (inactive)
42 | COc1cc(CN2CCN(C(=O)C(c3ccccc3)c3ccccc3)CC2)cc(OC)c1OC | 9.83% (inactive)
43 | CCS(=O)(=O)N1CCN(C2CCCCC2C)CC1 (stereo not drawn) | 7.29% (inactive)
44 | CC(C)(C)NCC(=O)Nc1c2c(nc3ccccc13)N(Cc1ccccc1)CC2 | 15.5% (inactive)
45 | O=[N+]([O-])c1ccccc1S(=O)(=O)N1CCN(C2Cc3ccccc3C2)CC1 | 15% (inactive)
46 | Cc1nc(NC(=O)c2cc(Br)ccc2Cl)sc1C | 12.2% (inactive)
47 | Cn1c(-c2ccc(F)cc2)cnc1NCc1cccnc1 | -4.79% (inactive)
48 | CC1CCN(S(=O)(=O)c2ccc(Cl)c(C(=O)Nc3ccccc3[N+](=O)[O-])c2)CC1 | 14.3% (inactive)
49 | O=C(c1cccs1)N1CCC(N2CCN(Cc3ccccc3)CC2)CC1 | -5.37% (inactive)
50 | c1cncc(CCNc2ccc3ncc(-c4cc5ccccc5o4)n3n2)c1 | 6.63% (inactive)

Row | SMILES | inhibition
51 | CCc1cccc(OCCOCCn2ccnc2)c1 | -2.1% (inactive)
52 | COc1cc2nc(-c3cccc(C(C)=O)c3)nc(N)c2cc1OC | 13.2% (inactive)
53 | CN(C)CC(C)(C)CNCc1nnc(-c2ccccc2)o1 | -0.68% (inactive)
54 | O=c1c2ccccc2ncn1CCCCOc1ccccc1F | 7.91% (inactive)
55 | COc1ccc(CN2CCN(Cc3cccc(Br)c3)CC2)c(OC)c1 | 22.2% (inactive)
56 | COc1cc(CN2CCN(Cc3cc(OC)c(OC)cc3OC)CC2)cc(OC)c1 | -0.77% (inactive)
57 | Cc1ccc(NC(=O)COC(=O)CCC(=O)Nc2sc3c(c2C(N)=O)CCC3)cc1F | 6.94% (inactive)
58 | N#Cc1ccc(OCC(=O)Nc2nc(-c3ccccn3)cs2)cc1 | 100% (active)
59 | CCOc1ccccc1N1CCN(Cc2cc(OC)c(O)c([N+](=O)[O-])c2)CC1 | 16.9% (inactive)
60 | CS(=O)(=O)N1CCN(Cc2cccc(Cl)c2)CC1 | -4.82% (inactive)
61 | COC(=O)C(C)CN1CCN(Cc2ccc3c(c2)OCO3)CC1 (stereo not drawn) | 13.8% (inactive)
62 | CCN(CC(=O)NCc1ccc(Cl)cc1)Cn1nnc2ccccc21 | -7.45% (inactive)
63 | COc1ccc(CN2CCN(Cc3cccnc3)CC2)cc1OCc1ccccc1 | 10.3% (inactive)
64 | COc1ccc(NC(=O)c2cc3n(n2)C(C(F)(F)F)CC(c2ccc(OC)c(OC)c2)N3)cc1OC (stereo not drawn) | -6.86% (inactive)
65 | COc1ccc(-c2nc(Nc3cc(OC)c(OC)c(OC)c3)c3[nH]cnc3n2)cc1 | 16.5% (inactive)
66 | CCOc1ccc(CN2CCCN(C)CC2)cc1 | 0.42% (inactive)
67 | COc1ccc2c(c1)CC(C(=O)Nc1ccc(-c3cn[nH]c3)cc1OCC(N)=O)CO2 (stereo not drawn) | 16.5% (inactive)
68 | Cc1cc(NC(=O)CSc2ccc(-c3ccccn3)nn2)no1 | 93.4% (active)
69 | Cc1ccc(C(C)C)c(OCCN2CCNCC2)c1 | -3.79% (inactive)
70 | CSc1ccc(CN2CCN(S(=O)(=O)c3ccc([N+](=O)[O-])cc3)CC2)cc1 | 30% (active)
71 | COc1ccc(CN2CCN(Cc3ccccc3C(F)(F)F)CC2)cc1OC | 17.4% (inactive)
72 | CC(=O)N1CCN(C(=O)c2ccc(N3CC4CC(C3)c3cccc(=O)n3C4)c(NC(=O)c3cccnc3)c2)CC1 (stereo not drawn) | -7.87% (inactive)
73 | CCCCCCOC(=O)c1cc(C(=O)OCCCCCC)c(C)nc1C | -5.97% (inactive)
74 | Cc1nc2sc(C(c3ccccc3Cl)N3CCC4(CC3)OCCO4)c(O)n2n1 (stereo not drawn) | 13.3% (inactive)
75 | C=CCn1c(SCC(=O)Nc2nc3ccccc3s2)nc(O)cc1=O | -1.43% (inactive)

Row | SMILES | inhibition
76 | O=C(Cc1cccs1)N/N=C\C=C\c1ccco1 | -6.28% (inactive)
77 | CSc1nnc(SCc2nc3sc(C(=O)O)c(C)c3c(=O)[nH]2)s1 | 11.5% (inactive)
78 | Cc1cccc(CSc2n[nH]c(=O)[nH]c2=O)c1 | -7.01% (inactive)
79 | N#Cc1nc(COc2cccc(Cl)c2)oc1NCCCn1ccnc1 | 65.7% (active)
80 | C/C(N)=C(/C#N)C(=O)COC(=O)c1c2c(nc3ccccc13)/C(=C/c1ccco1)CC2 | -24.2% (inactive)
81 | CC1CCC2C(=O)N(c3ccc(I)cc3)C(=O)C2C1 (stereo not drawn) | 0.06% (inactive)
82 | O=S(=O)(c1ccc(F)cc1)N1CCN(Cc2ccccc2C(F)(F)F)CC1 | 12.8% (inactive)
83 | CCN(CC)CC(=O)Nc1c2c(nc3ccccc13)N(c1cccc(C)c1)CC2 | 1.32% (inactive)
84 | C[C@@H](OCc1ccccc1)[C@@H]1NC(=O)[C@H]2CN(C(=O)Nc3cccc(F)c3)CCN2C1=O | 1.57% (inactive)
85 | O=C(c1ccccc1)N1CCN(C2CCCC2)CC1 | -2.61% (inactive)
86 | O=C(C1CCN(Cc2nc3ccccc3[nH]2)CC1)N1CCN(c2ccccn2)CC1 | 13.8% (inactive)
87 | c1ccc(-n2cc(CN3CCOCC3)c(-c3ccc4c(c3)OCCO4)n2)cc1 | 10% (inactive)
88 | Cc1ccc(C(C)C)c(OCC#CCN2CCNCC2)c1 | 14.9% (inactive)
89 | CCc1ccc(NC(=O)CS(=O)CC(=O)NCCCc2ccccc2)cc1 (stereo not drawn) | -4.98% (inactive)
90 | OCCOCCN1CCN(Cc2ccc(Cl)cc2)CC1 | 3.33% (inactive)
91 | O=C(c1ccc2c(c1)C(=O)N(Cc1cccnc1)C2=O)c1ccc2c(c1)C(=O)N(Cc1cccnc1)C2=O | 24.6% (inactive)
92 | CCN(CC)CCN1COc2c(cc(Cl)c3cccnc23)C1 | 100% (active)
93 | Cc1cccc(NC(=O)CNCCN2CCCCC2)c1C | 12.4% (inactive)
94 | O=C(CNCc1ccc(F)cc1)Nc1ccc(N2CCCC2)cc1 | 25.2% (inactive)
95 | COc1ccc(NC(=O)CN2CCN(C)CC2)c(OC)c1 | 13.8% (inactive)
96 | COc1cccc(-c2ncnn2-c2sc3c(c2C#N)CCCCC3)c1 | 17.1% (inactive)
97 | Cc1ccc(NC(=O)CNCCCSc2ccccc2)cc1C | 20.6% (inactive)
98 | O=S(=O)(c1ccc(Br)cc1Cl)N1CCN(CCc2ccncc2)CC1 | 16.2% (inactive)
